Here are results for 21 compounds from PubChem BioAssay (NCI).

Compounds without any hit were thinned out: in the full panel of roughly 79,000, 15% have a hit. Values without a mark were called inactive. Activity calls are given as the source filed them. No stated cut-off is given here; in the data, active means growth inhibition above about 70%; inactive means the rest. Where a SMILES comes first, the peptide text is derived from it. The star is where a group is joined. Boc = CC(C)(C)OC(=O)*

Assay [1] can be described thus: NCI Yeast Anticancer Drug Screen. Data for the rad50 strain (AID 155).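 Further: 0% = growth of vehicle-only cultures of the same strain.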 Particulars: S. cerevisiae rad50 strain growth inhibition; at 50.0 µM; hits give high values. The essentials:
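Cells are treated with compound, grown, and their growth is then scored against vehicle-only cultures of the same repair-deficient yeast strain.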

The nature of assay [2]: NCI Yeast Anticancer Drug Screen. Data for the mec2-1 strain (AID 157). Particulars: S. cerevisiae mec2-1 strain, at 50.0 µM, hits give high values. A digest of the protocol:
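Readout is yeast growth inhibition, normalised to vehicle-treated controls, in the mec2-1 strain exposed to compound.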

The nature of assay [3]: NCI Yeast Anticancer Drug Screen. Data for the sgs1 mgt1 strain (AID 161).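 Further: 0% = growth of cultures given vehicle only.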 Conditions: S. cerevisiae sgs1 mgt1 strain, at 50.0 µM, hits give high values. A digest of the protocol: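 This yeast growth screen uses a strain with defined DNA-repair lesions; compound-treated growth is compared with vehicle-treated growth.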
Assay [4] in a line: NCI Yeast Anticancer Drug Screen. Data for the cln2 rad14 strain (AID 165).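 Further: 0% = growth equal to vehicle treated cultures.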 Particulars: S. cerevisiae cln2 rad14 strain, at 50.0 µM, hits give high values. A digest of the protocol:
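Relative to vehicle controls, growth inhibition of compound-treated cln2 rad14 yeast was recorded.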

Assay [5] can be described thus: NCI Yeast Anticancer Drug Screen. Data for the bub3 strain (AID 167). Conditions: S. cerevisiae bub3 mutant strain, at 50.0 µM, hits give high values. A digest of the protocol:
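Part of a panel of yeast mutants defective in DNA damage repair or cell cycle regulation. Each strain is grown with compound, and inhibition is calculated relative to solvent-treated cultures.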

The nature of assay [6]: NCI Yeast Anticancer Drug Screen. Data for the mlh1 rad18 strain (AID 175). Particulars: S. cerevisiae mlh1 rad18 strain growth inhibition; at 50.0 µM; hits give high values. A digest of the protocol:
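Test agents were incubated with a yeast strain of defined genotype (DNA damage repair defect). Inhibition of growth was derived by comparison with vehicle-exposed cultures.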

As to `COC(=O)CNC(=O)C(CC(C)C)NC(=O)C(CC(C)C)NC(=O)OC(C)(C)C` (stereo not drawn) (Boc-Leu-Leu-Gly-OMe; configuration not given here), the growth inhibition in assay [1] is 42.2%; in assay [2], 1.65%; in assay [3], 32.1%; in assay [4], 10.5%; in assay [5] it was -0.6%; in assay [6], 15.8%.
In the case of `Cc1cc2ccccc2c[n+]1CC(O)CBr` (stereo unspecified), the growth inhibition in assay [1] is -5.45%; in assay [2], 7.05%; in assay [3], 11.3%; in assay [4], -36.8%; in assay [5], -11.4%; in assay [6], 5.9%.
Turning to `c1ccc(-c2ccccc2N=C2N=NN=N2)cc1`, the growth inhibition was -1% in assay [1]; -6.9% in assay [2]; 2.2% in assay [3]; -16.4% in assay [4]; -13.6% in assay [5]; 6.55% in assay [6].
As for `Cc1c(F)c(F)c(-c2c(F)c(F)c(C)c(F)c2F)c(F)c1F`, the growth inhibition in assay [1] was 5%; in assay [2], -35.2%; in assay [3] it was -17.3%; in assay [4], 8.3%; in assay [5], -16.2%; in assay [6] it was 0.1%.
Consider `OC(CCCN1CCN2CCc3[nH]c4ccccc4c3C2C1)c1ccc(F)cc1` (stereo unspecified), for which the growth inhibition in assay [1] is 23.9%; in assay [2], -1.8%; in assay [3], 13.7%; in assay [4] it was 14.3%; in assay [5] it was 1.3%; in assay [6], 10.8%.
For the compound `CC(=O)CC(C)(C)c1cc(CC(C)(C)C(N)=O)on1`, the growth inhibition is 0.75% in assay [1]; 0.25% in assay [2]; 17.4% in assay [3]; 11.2% in assay [4]; 11.3% in assay [5]; 17.2% in assay [6].
For the compound `O=C(O)C1(C(=O)O)CCN(S(=O)(=O)c2ccccc2)CC1`, the growth inhibition is -4% in assay [1]; -10.9% in assay [2]; -39% in assay [3]; -5.2% in assay [4]; -9.85% in assay [5]; -7% in assay [6].
`CC(C)OC1CC1`: the growth inhibition in assay [1] was 4.65%; in assay [2], -10.6%; in assay [3], -10.5%; in assay [4], 4.9%; in assay [5], 11.7%; in assay [6], -21%.
Consider `C(=N/Nc1ccncc1)/c1ccc2ccccc2n1`, for which the growth inhibition was -1.8% in assay [1]; -22.6% in assay [2]; -11.4% in assay [3]; -26.9% in assay [4]; -7.65% in assay [5]; 4.05% in assay [6].
For `Cn1nc(-c2ccccc2)c(N=[N+]=[N-])cc1=O`, the growth inhibition in assay [1] is -18.1%; in assay [2], 14.6%; in assay [3], -41.3%; in assay [4], -11.9%; in assay [5] it was -10.9%; in assay [6] it was -34.6%.
Regarding `O=C1CCCNn2c(nc3ncccc3c2=O)N1`, the growth inhibition is 17.3% in assay [1]; 37% in assay [2]; 9% in assay [3]; -20.6% in assay [4]; 10.1% in assay [5]; -41.1% in assay [6].
As to `CC(C)/C=C1\CCC(CN(C)C)C1=O` (stereo unspecified), the growth inhibition in assay [1] is 30.4%; in assay [2], 56.1%; in assay [3] it was 68.8%; in assay [4] it was 31.4%; in assay [5] it was 75% (active); in assay [6] it was 85.8% (active).
On to `O=c1cc(-c2ccccc2)[nH]c2[nH]n(-c3ccccc3)c(=O)c12`, for which the growth inhibition is 8.55% in assay [1]; 14.2% in assay [2]; 24.8% in assay [3]; -10.2% in assay [4]; -9.55% in assay [5]; 16.4% in assay [6].
Consider `C=C(C)C12CC3CC(/C(=N/O)C(C1)/C3=N\O)[C@@]2(C)O` (stereo partly specified), for which the growth inhibition in assay [1] was -31.8%; in assay [2] it was -34.8%; in assay [3], -46%; in assay [4] it was -8.2%; in assay [5], -26.9%; in assay [6], -59%.
As for `CC(=O)OCC1OC(N2C(=O)/C(=C/c3ccc4c(c3)OCO4)SC2=S)C(OC(C)=O)C(OC(C)=O)C1OC(C)=O` (stereo unspecified), the growth inhibition was 1.5% in assay [1]; -12.2% in assay [2]; -20.9% in assay [3]; 1.15% in assay [4]; 0.15% in assay [5]; 0.2% in assay [6].
For the compound `CCc1cccc2[nH]c3cc([N+](=O)[O-])ccc3c12`, the growth inhibition in assay [1] was 12%; in assay [2], -13.8%; in assay [3], 2.5%; in assay [4] it was -22.8%; in assay [5], -0.4%; in assay [6], 15.7%.
Consider `N#CCCn1[nH]c(=O)c(Cl)c(Cl)c1=O`, for which the growth inhibition in assay [1] is 6.95%; in assay [2] it was 4.6%; in assay [3], -3.9%; in assay [4] it was -6.8%; in assay [5], 4.15%; in assay [6], -3.3%.
`Nc1ncnc2c1cnn2Cc1ccccc1`: the growth inhibition in assay [1] was 4.9%; in assay [2] it was -7.3%; in assay [3], 4.65%; in assay [4], -3.75%; in assay [5], 21.2%; in assay [6], 2.35%.
On to `Cc1noc2c1C(=O)CCC2`, for which the growth inhibition in assay [1] was -3.3%; in assay [2], -5.45%; in assay [3], 17.8%; in assay [4], 11.2%; in assay [5] it was 21.2%; in assay [6], 7.05%.
Regarding `c1ccc(-c2coc(-c3ccccc3)c2)cc1`, the growth inhibition in assay [1] is -16.2%; in assay [2], -11.8%; in assay [3] it was -17.6%; in assay [4], -12.2%; in assay [5], -9.35%; in assay [6] it was -1.9%.
As to `Cc1ccc(-c2cc(=O)c3cc(C)c(C)c(C(=O)O)c3o2)cc1[N+](=O)[O-]`, the growth inhibition in assay [1] was -20.7%; in assay [2], -5.1%; in assay [3], -1.05%; in assay [4] it was 12.2%; in assay [5], 2%; in assay [6] it was 31.1%.
